Vif imaging: blocks HIV Vif function; inhibition, % at 7.49 µM; 340,000 tested, 0.35% active; HEK293T cells, Vif self-association by quenched fluorescence, imaging, 24 h; AID 602346; in the data active = inhibition above about 50%, passing the limit was not always enough
SKN-1 block: C. elegans SKN-1 inhibition; 360,000 tested, 0.49% active; inhibition, % at 21.8 µM; C. elegans VP596 Pgst-4::GFP/RFP ratio, acrylamide-induced, 24 h;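 active = interference check ratio from 0.5 to 1.5 plus GFP to RFP signal ratio inhibition reaching or exceeding a fixed threshold, cut at about 30% in these data, passing the limit was not always enough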
SMARCA2 act: SMARCA2 function activation, primary screen; activation, % at 9.1 µM; AID 652017; 370,000 tested, 1% active; MG213 cells, MMTV-luciferase reporter, dexamethasone, overnight; in the data active = activation above about 7.8%;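 note: 0% = vehicle wells and 100% = reference activator wells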
NR3A LBD binder: modulators (binders) of human NR3A ligand-binding domain; Tm shift relative to glycine control, % at 25 µM; NR3A LBD differential scanning fluorimetry, Tm shift; 0% = protein alone, 100% = glycine-bound protein; 340,000 tested, 2.5% active; AID 1259313;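 active = melting temperature shift of at least 10% of the positive control shift, at one fixed dose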
NadD inh: NadD (S. aureus) enzyme inhibition; purified NadD enzyme, colorimetric absorbance read-out; inhibition, % at 20 µM; 360,000 tested, 0.78% active; in the data active = inhibition above about 26%
esBAF inh: blocks esBAF chromatin remodeling in mouse ES cells; Bmi1-luciferase knock-in reporter, 24 h; 100% = twice the neutral-well signal; reporter increase, % at 12.5 µM; 350,000 tested, 2% active; in the data active = activation above about 40%;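 note: 0% = median of the plate's neutral control wells and 100% = double that signal; a rise in the Bmi1 reporter signal indicates esBAF inhibition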
* hit, by the source's call. Compounds with a hit are over-represented: about 5.2% of the library has one in this group of screens.

For C=CCOc1ccccc1/C=N/NC(=O)c1ccc(Cl)cc1Cl the results were Vif imaging -7, SKN-1 block 2, SMARCA2 act -3, NR3A LBD binder -22, NadD inh 4 and esBAF inh -2.
Clc1ccccc1N/N=C/c1ccc2c(c1)OCO2 was read as Vif imaging -4, SKN-1 block 8, SMARCA2 act 6, NR3A LBD binder -23, NadD inh -5 and esBAF inh 78*.
COc1cccc(-c2nc(N3CCCCC3C)c3ccccc3n2)c1O (stereo not given) was read as Vif imaging -12, SKN-1 block 4, SMARCA2 act -4, NR3A LBD binder 3 and NadD inh -2.
`O=C(COc1ccc(Cc2ccccc2)cc1)c1ccc(F)cc1` gave Vif imaging -4, SKN-1 block 6, SMARCA2 act -4, NR3A LBD binder 2, NadD inh -1 and esBAF inh 31.
Screening Cc1ccc2occ(/C=C/C(=O)c3ccccc3O)c(=O)c2c1 returned Vif imaging -5, SKN-1 block -8, SMARCA2 act 1, NR3A LBD binder 0, NadD inh 12 and esBAF inh 51*.
`Cc1ccc(/C=C/c2nnc(-c3ccccc3)o2)cc1` gave Vif imaging 5, SKN-1 block 0, SMARCA2 act 5, NR3A LBD binder 1, NadD inh -9 and esBAF inh 7.
Screening O=[N+]([O-])c1ccccc1OCCCOc1cccc2cccnc12 returned Vif imaging -1, SKN-1 block 7, SMARCA2 act 2, NR3A LBD binder 2, NadD inh -1 and esBAF inh 60*.
`O=C(N/N=C\c1ccc(F)cc1)c1csnn1` gave Vif imaging 10, SKN-1 block 9, SMARCA2 act 6, NR3A LBD binder 12*, NadD inh -5 and esBAF inh 44*.
For O=C1C(C=Nc2ccccc2)=C(O)c2ccccc21 the results were Vif imaging 14, SKN-1 block 18, SMARCA2 act 5, NR3A LBD binder -1, NadD inh 1 and esBAF inh 56*.
For Cc1cc(C)cc(NC(=S)NCCSc2ccc(Cl)cc2)c1 the results were Vif imaging 1, SKN-1 block 1, SMARCA2 act -4, NR3A LBD binder 13* and NadD inh 3.
For CC(C)Cc1ccc(-c2cc3nc(NCCCn4ccnc4)ccn3n2)cc1 the results were SKN-1 block 25, SMARCA2 act -4, NadD inh 18 and esBAF inh 61*.
For NNC(=O)c1cc(-c2ccc(O)cc2)nc2ccc(Br)cc12 the results were Vif imaging 1, SKN-1 block 0, SMARCA2 act -4, NR3A LBD binder 11*, NadD inh -6 and esBAF inh -4.
For CCc1ccccc1NC(=O)c1cnn(-c2ccccc2)c1C the results were Vif imaging -6, SKN-1 block 9, SMARCA2 act 0, NR3A LBD binder 0, NadD inh -5 and esBAF inh 23.
CC1(C)CC(=O)c2sc(NC(=O)C3COc4ccccc4O3)nc2C1 (stereo not given) was read as Vif imaging -6, SKN-1 block -1, SMARCA2 act 3, NR3A LBD binder 0, NadD inh -4 and esBAF inh 45*.
`C[C@H](CO)N1C[C@H](C)[C@H](CN(C)CC2CCOCC2)Oc2ncc(C#Cc3ccccc3)cc2C1=O` gave esBAF inh -8.
Cc1cc(C)n(-c2nc(Nc3ccccc3)nc(-n3nc(C)cc3C)n2)n1 was read as Vif imaging 2, SKN-1 block 11, SMARCA2 act -2, NR3A LBD binder -2, NadD inh 17 and esBAF inh -7.
O=C(NC1CC1)c1sc2cc(Cl)ccc2c1Cl was read as Vif imaging 5, SKN-1 block 30, SMARCA2 act 2, NR3A LBD binder -2, NadD inh -1 and esBAF inh 44*.
For O=C(CN1C(=O)NC2(CCc3ccccc32)C1=O)NCc1cccc(C(F)(F)F)c1 (stereo not given) the results were Vif imaging 2, SKN-1 block 10, SMARCA2 act -2, NR3A LBD binder 11*, NadD inh -3 and esBAF inh 7.
Screening COc1ccccc1N(CC(=O)NCC1CCCO1)C(=O)CCC(=O)Nc1nccs1 (stereo not given) returned SKN-1 block -11, SMARCA2 act 1, NR3A LBD binder 3, NadD inh 1 and esBAF inh -8.
For O=C([C@@H]1[C@@H](CO)[C@@H]2Cn3c(cccc3=O)[C@@H]2N1C(=O)CC1CC1)N1CCCCC1 the results were esBAF inh -1.
O=C(NCC(=O)N(Cc1cccs1)C(C(=O)NC1CCCCC1)c1ccncc1)c1ccco1 (stereo not given) was read as Vif imaging 6, SKN-1 block 42*, SMARCA2 act -3, NR3A LBD binder -2, NadD inh 8 and esBAF inh -3.
Screening NC(=O)c1nsc(C(=O)N(c2cccc(F)c2)C(C(=O)NC2CCCC2)c2ccco2)c1N (stereo not given) returned Vif imaging 12, SKN-1 block 7, SMARCA2 act -3, NR3A LBD binder 3, NadD inh 3 and esBAF inh 1.
`Oc1cccc2c(NC(=S)Nc3ccc(OC(F)F)cc3)cccc12` gave Vif imaging 1, SKN-1 block 4, SMARCA2 act -1, NR3A LBD binder 11* and NadD inh 2.
`CC(N=c1ccccn1C(=O)Nc1ccc(Cl)cc1)c1ccco1` (stereo not given) gave NR3A LBD binder 24*.
COc1cccc(CNC(=O)C[C@@H]2C=C[C@H](NC(=O)C3CCC3)[C@H](CO)O2)c1 was read as esBAF inh 6.
`Cc1cc(C)cc(NC(=S)Nc2ccc(Cl)c(Cl)c2)c1` gave Vif imaging 11, SKN-1 block 13, SMARCA2 act 2, NR3A LBD binder 22*, NadD inh 1 and esBAF inh 2.
`COCCn1c(SCC(=O)Nc2sccc2C(N)=O)nc2cc(Cl)ccc2c1=O` gave Vif imaging -7, SKN-1 block 34, SMARCA2 act -1, NR3A LBD binder 37*, NadD inh 1 and esBAF inh 21.
Clc1ccc(-n2nnnc2Sc2ncnc3sccc23)cc1 was read as Vif imaging 184*, SKN-1 block -2, SMARCA2 act -8, NR3A LBD binder 1, NadD inh 5 and esBAF inh -16.
`CNc1cc(N2CCN(S(=O)(=O)N(C)C)CC2)ccc1[N+](=O)[O-]` gave Vif imaging 11, SKN-1 block 9, SMARCA2 act -3, NR3A LBD binder 10*, NadD inh 3 and esBAF inh 0.
Cc1nc(-c2ccccc2)sc1C(=O)Nc1ccccc1F was read as Vif imaging -9, SKN-1 block 20, SMARCA2 act 2, NR3A LBD binder 3, NadD inh -7 and esBAF inh 9.
Cc1ccc(C)c(OCc2cc(C(=O)N3CCN(C(=O)c4ccco4)CC3)no2)c1 was read as Vif imaging 1, SKN-1 block 6, SMARCA2 act 4, NR3A LBD binder 3, NadD inh 5 and esBAF inh 80*.
